An excerpt weighted towards active compounds, which were near 4.8% of everything screened.
D3 ag = D3 dopamine receptor (human) agonism; P35462; D3R DiscoveRx beta-arrestin cells, luminescence, 90 min; max activation, %; hit rate 0.58% among 410,000; in the data active = max activation above about 30%; also: 0% is about no effect
Target sequence (P35462 whole entry, looked up): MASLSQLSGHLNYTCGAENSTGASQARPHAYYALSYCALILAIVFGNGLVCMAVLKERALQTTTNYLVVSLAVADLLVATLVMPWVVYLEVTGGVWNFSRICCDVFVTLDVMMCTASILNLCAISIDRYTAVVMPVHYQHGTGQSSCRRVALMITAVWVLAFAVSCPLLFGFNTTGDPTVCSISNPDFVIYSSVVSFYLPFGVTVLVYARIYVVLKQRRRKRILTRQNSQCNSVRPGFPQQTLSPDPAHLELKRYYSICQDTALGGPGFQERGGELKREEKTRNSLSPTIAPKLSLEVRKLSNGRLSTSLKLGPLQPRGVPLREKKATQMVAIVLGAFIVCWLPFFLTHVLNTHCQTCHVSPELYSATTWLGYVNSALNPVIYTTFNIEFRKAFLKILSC
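Agonist mode: compounds and dopamine controls were applied to plated cells for 90 min at 37 degrees C after an overnight attachment at 1500 cells/well. Luminescent read-out followed 30 - 60 minutes at room temperature with DiscoveRx detection reagent.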
TGFb SMAD3 inh = blocks TGF-b signaling | Potency, µM (doses to about 46.1 µM), for inactives: at the highest dose activity, negative = inhibition, most hits filed as inhibitors | HepG2 CAGA-GFP TGF-b/SMAD3 reporter, GFP fluorescence, 18 h; TGF-beta stimulated, 500 pg/mL final | hit rate 1.2% among 410,000 | AID 588855; also: potency is read from the fitted curve at half-maximal effect; % is scaled to controls: 0 for no effect and ±100 for the full control effect; nearly all actives have a fitted effect of over 65% in size
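TGF-beta reporter screen: HEPG2 CAGA-GFP, 1% FBS, 500 pg/mL TGF-beta final, 18 h; per-cell GFP summed per well; curves fitted and categorized by class.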
HepG2 tox = HepG2 cytotoxicity, counter-screen for TGF-b inhibitors. hit rate 0.76% among 410,000. HepG2 CAGA-GFP viability, ATP luminescence, 18 h. Potency, µM (highest dose often 46.1 µM), for the others: top-dose activity change, negative = cytotoxicity, usual class: cytotoxic; also: potency is read from the fitted curve at half-maximal effect
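HepG2 CAGA-GFP cells (1000/well, DMEM with 1% FBS) received compound, then TGF-beta at 500 pg/mL final, and were incubated 18 hours at 37 degrees C. Viability was read by CellTiter-Glo luminescence. Media-only wells were set as complete cell-killing and DMSO as no toxicity.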
S2 tox = cell viability loss in ATXN counter-screen | S2 cells (HEK-293 line with an ATXN2-luciferase reporter) viability, CellTiter-Fluor protease fluorescence, 24 h | Potency, µM (series often up to 56.7 µM), usual class: cytotoxic | hit rate 0.49% among 400,000 | AID 651635; also: potency is read from the fitted curve at half-maximal effect; nearly all actives have a fitted effect of over 40% in size
ATXN2 expr inh = reduces ATXN2 reporter expression in HEK-293 cells. HEK-293 ATXN2-luciferase reporter, luminescence, 24 h. Potency, µM (top dose mostly 57 µM), without a hit: at the top dose activity change, negative = inhibition, hits mostly inhibitors. hit rate 0.72% among 360,000; also: potency is read from the fitted curve at half-maximal effect; % is scaled to controls: 0 for no effect and ±100 for the full control effect; nearly all actives have a fitted effect of over 55% in size
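ATXN2-luciferase reporter cells (luciferase flanked by upstream and downstream ATXN2 gene portions) were treated 24 h at 37 °C with compounds at up to 57 uM. SteadyGlo luminescence gave expression; GF-AFC fluorescence gave viability.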
DRD3 antagonist = D3 dopamine receptor (human) antagonism; hit rate 2.5% among 360,000; max response, negative = inhibition, %; P35462; D3R cells, DiscoveRx beta-arrestin luminescence, antagonist mode; stronger effect = lower value; in the data active = max response below about -50%; inconclusive = no clear call, values can overlap the other calls; also: % is scaled to controls: 0 for no effect and ±100 for the full control effect
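Cells expressing the human receptor were seeded at 1500 cells/well, incubated overnight at 37 degrees C in 5% CO2, then exposed to library compounds with dopamine controls for 90 minutes at 37 degrees C before luminescent detection.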
Active calls of the source: *; i = inactive; ? = inconclusive; · = no result given. Unless noted, calls follow the shape of the dose curve; as a rule, active = well fitted curve in the direction sought with a large enough effect; inconclusive = small, poorly fitted or top-dose-only effect, or another doubt; inactive = no such curve, though single readings can be large; an effect the other way counts as inactive or inconclusive.

SMILES	D3 ag	TGFb SMAD3 inh	HepG2 tox	S2 tox	ATXN2 expr inh	DRD3 antagonist
CCN1CCN(CCC(=O)Nc2cc(C)ccc2C)CC1	-12	7%	8%	i	-4%	12
OCC(O)C1OC(c2ccccc2)OC(CO)C1O (stereo unspecified)	31*	22%	2%	i	0%	15
Nc1ccccc1C#CC(=O)c1ccccc1	-2	3.5µM*	-84%	?	·	?
CCC(CC)=N/N=C/c1c(O)n(CC)c2cc(C3=NNC(=O)CC3)ccc12	-2	12%	16%	i	-7%	-53*
COc1ccccc1Nc1nc(NCc2ccco2)c2ccccc2n1	-11	?	-54%	i	-30%	10
COc1ccc2c(-c3ccc(OCCN4CCCCC4)cc3)c(-c3ccccc3OC)sc2c1	-60	?	13µM*	·	?	-23
CC1CC(C)CN(C(=O)COC(=O)c2cncc(Br)c2)C1 (stereo unspecified)	0	6%	-49%	i	4%	-3
COCCCNC(=O)C1CCN(c2nc3ccc(C)cc3[nH]2)CC1	3	20%	2%	·	·	·
Cc1ccc(S(=O)(=O)CC(CN2CCCCC2)N2CCCCC2)cc1 (stereo unspecified)	-14	16µM*	-93%	i	?	-68*
O=C1c2[nH]nc(-c3ccccc3O)c2C(c2ccc(Cl)cc2)N1CCc1ccccc1 (stereo unspecified)	10	20µM*	-91%	·	·	·
Cc1ccc(CNc2ncnc3sc(C(=O)N4CCC[C@H]4C(N)=O)c(C)c23)o1	·	·	·	i	·	·
COc1ccc(-c2nc(SCC(=O)NC(C)CCc3ccccc3)n[nH]2)cc1 (stereo unspecified)	15	0%	-21%	·	·	·
CCc1ccccc1NS(=O)(=O)c1ccc2c(c1)CCN2C(=O)C1CC1	6	-9%	-1%	i	3%	·
CCCCn1c(=O)c2oc3ccccc3c2n(Cc2ccc(OC)cc2)c1=O	-15	-19%	-23%	·	·	·
CCC(=O)N1CCc2cc(Br)cc(S(=O)(=O)N3CCCCCC3)c21	3	-4%	-8%	i	-37%	-64*
CCCc1cc(=O)oc2c3c(ccc12)OCN(Cc1ccc(OC)cc1)C3	-13	-2%	-11%	·	·	·
CN(CCCC(=O)O)c1ccc(N=Nc2ccc([N+](=O)[O-])cc2)cc1	-18	-3%	-27%	14µM*	·	-87*
C[C@@H]1C[C@H]2C3C[C@H](F)C4=CC(=O)C=CC4(C)[C@@]3(F)[C@@H](O)CC2(C)[C@@]1(O)C(=O)COC(=O)C(C)(C)C (stereo partly specified)	-19	·	·	i	·	·
O=C(Nc1ccccc1C(F)(F)F)c1ccc(CN2CCC(Cc3ccccc3)CC2)cc1	-17	?	-52%	i	-16%	-52*
Cc1ccc2c(=O)cc(C(=O)N(Cc3ccc(N(C)C)cc3)C3CCS(=O)(=O)C3)oc2c1 (stereo unspecified)	-4	-4%	3%	i	9%	·
Cc1cccnc1-c1cccc2c1OC(CNC(=O)C1CCCc3c1[nH]c1ccccc31)C2 (stereo unspecified)	·	·	·	i	·	·
CC1C(=O)C(C)C(c2cc(Br)ccc2O)NC1c1cc(Br)ccc1O (stereo unspecified)	5	16µM*	-97%	?	?	?
COc1ccc(CCn2c3c(c(=O)[nH]c2=O)C(NC(=O)c2ccccc2)(C(F)(F)F)C(=O)N3)cc1OC (stereo unspecified)	3	?	-3%	i	10%	·
O=C(NCCN1CCOCC1)c1cccs1	0	-7%	-3%	i	8%	10
CCc1cccc(-n2c(=O)c3cccnc3n2CC(=O)NCc2ccc(C)cc2)c1	7	-21%	-1%	·	·	·
CN(CC(=O)Nc1cc([N+](=O)[O-])ccc1Cl)Cc1ccc(Br)cc1	-15	0%	-32%	i	-10%	-85*
O=C(Nc1ccccc1N1CCN(C(=O)c2ccc(Cl)cc2)CC1)c1ccc([N+](=O)[O-])o1	-6	?	-14%	?	?	27

Source: PubChem
